For test [1], the system named is Wnt5a (protein binding on small-molecule microarray). The experiment in a line: small molecules binding Wnt5a protein – biophysical, small-molecule microarray, 635/667 nm fluorescence, primary screen (AID 1142).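 Also: fluorescence read at 667 nm with signal to noise per printed feature.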 The note with it: 635 nm fluorescence, higher = more signal.
A short description of test [2]: ATP-based viability of Huh7 replicon cells – cell-based, CellTiter-Glo luminescence, basal, 48 h, cytotoxicity control for HCV replication inhibitor project, primary screen (AID 1143).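 Also: Huh7 hepatoma cells carrying a hepatitis C replication reporter with no stimulus; test concentration not given here.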 The note with it: higher = more signal, called active from +8 up or from −8 down.
Test [3] is described as follows: Pseudomonas biofilm growth suppression – PAO1 strain, BacTiter-Glo luminescence, LB-PBS, primary screen (AID 1144). The note with it: P. aeruginosa PAO1 biofilm, 12 h, higher = more signal.
Test [4] in a line: basal CRE-LacZ reporter activity in PC12 – cell-based, unstimulated, primary screen (AID 1145). As to conditions: no forskolin, luminescence, 4.5 h, higher = more signal, called active from +8 up or from −8 down.
Test [5] can be described thus: forskolin-driven CRE-LacZ activity in PC12 – cell-based, CRE-LacZ reporter, forskolin-stimulated, primary screen (AID 1146).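 Also: PC12 cells with 6xCRE LacZ reporter stimulated by forskolin 10 µM; beta-galactosidase reporter signal reflecting CREB driven transcription.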 As to conditions: luminescence, 4.5 h, higher = more signal, called active from +8 up or from −8 down.
The target of test [6] is Streptavidin (Streptomyces avidinii) (UniProt P22629). The experiment in a line: compounds binding control protein streptavidin – biophysical, small-molecule microarray, 635/667 nm fluorescence, artefact control for SMM compound annotation, primary screen (AID 1147).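 Also: signal reflects streptavidin binding to arrayed compounds as a control protein.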 As to conditions: higher = more signal.
Streptavidin (Streptomyces avidinii), sequence (P22629 whole entry, looked up): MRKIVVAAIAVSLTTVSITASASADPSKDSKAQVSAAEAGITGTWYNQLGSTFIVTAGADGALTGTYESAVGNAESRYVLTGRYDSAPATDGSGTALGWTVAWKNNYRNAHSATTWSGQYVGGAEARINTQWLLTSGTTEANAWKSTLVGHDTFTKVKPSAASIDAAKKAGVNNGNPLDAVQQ
Test [7] in a line: probe aInhba binding on compound microarray – biochemical, small-molecule microarray, 635/667 nm fluorescence, primary screen (AID 1148).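 Also: score merges 667nm spot fluorescence with signal-to-noise for antibody binding to printed compounds.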 The note with it: higher = more signal.
Test [8] has as its target Torsin-1A (Homo sapiens) (UniProt O14656). The experiment in a line: TOR1A wild-type binding on microarray – cell lysate, small-molecule microarray, lysate, 635/667 nm, primary screen (AID 1149). The note with it: COS7 hTOR1A-WT lysate, 635 nm fluorescence, higher = more signal.
Test [9] has the same target. As to the kind of experiment: torsin A mutant lysate binding on microarrays – cell lysate, small-molecule microarray, COS7 lysate, 635/667 nm fluorescence, primary screen (AID 1150).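 Also: score pools 667 nm emission and signal to noise measuring lysate protein binding.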 The note with it: COS7 hTOR1A mutant lysate, 635 nm fluorescence, higher = more signal.
Test [10] has as its system Sonic hedgehog protein (Shh). As to the kind of experiment: Sonic hedgehog microarray binding compounds – biochemical, small-molecule microarray, 635/667 nm fluorescence, primary screen (AID 1151).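 Also: Shh protein binding to compounds spotted on small-molecule microarray slides; score combines spot fluorescence intensity with signal-to-noise across triplicate slides.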 The note with it: 635 nm fluorescence, higher = more signal.
Test [11] is described as follows: optical density shifts of acrAB sulA E. coli – strain DRC41, OD650, 48 h, E. coli filamentation inducer project, primary screen (AID 1152).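 Also: E. coli MC1000 strain DRC41 lacking acrAB efflux pump and sulA.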 As to conditions: higher = more signal, called active from +8 up or from −8 down.
Test [12] is described as follows: probe aLefty1 binding on compound microarray – biochemical, small-molecule microarray, 635/667 nm fluorescence, primary screen (AID 1153).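 Also: score merges spot fluorescence with signal-to-noise ratio from the scanned slide images.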 As to conditions: higher = more signal.
Test [13] is described as follows: plasmodial surface anion channel blockers, osmotic lysis – cell-based, P. falciparum Indochina, OD700, 1 h, primary screen (AID 1154). The note with it: P. falciparum Indochina infected RBC osmotic lysis, higher = more signal, called active from +8 up or from −8 down.
The nature of test [14]: plasmodial surface anion channel blockers, osmotic lysis – cell-based, P. falciparum Indochina, OD700, 2 h, primary screen (AID 1155).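 Also: lysis reports solute entry through the parasite surface anion channel PSAC.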 The note with it: P. falciparum Indochina infected erythrocytes, higher = more signal, called active from +8 up or from −8 down.
Test [15] can be described thus: changes in parasitized red cell lysis, either direction – P. falciparum Indochina, OD700, 3 h, PSAC antagonist project, primary screen (AID 1156). The note with it: P. falciparum-infected erythrocytes, osmotic lysis, higher = more signal, called active from +8 up or from −8 down.
Test [16] can be described thus: plasmodial surface anion channel blockers, osmotic lysis – cell-based, P. falciparum Indochina, OD700, 18 h, primary screen (AID 1157). The note with it: P. falciparum Indochina infected erythrocytes, osmotic lysis OD700, 18 h; higher = more signal, called active from +8 up or from −8 down.
Test [17] can be described thus: S6 kinase pathway phospho-S6 level changes – cell-based, A549, cytoblot, luminescence, serum-stimulated, primary screen (AID 1158).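 Also: serum-stimulated A549 lung adenocarcinoma cells; signal is phosphorylated S6 detected by cytoblot immunostaining with HRP secondary.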 As to conditions: 5 h, higher = more signal.
The target in test [18] is NADPH oxidase 2 (Homo sapiens) (UniProt P04839). As to the kind of experiment: compounds shifting NOX2 Amplex Red fluorescence – cell-based, HEK293-NOX2, PMA-stimulated, NOX inhibitor project, primary screen (AID 1159). Also: test concentration not given here. As to conditions: 45 min, higher = more signal, called active from +8 up or from −8 down.
NADPH oxidase 2 (Homo sapiens), sequence (P04839 whole entry, looked up): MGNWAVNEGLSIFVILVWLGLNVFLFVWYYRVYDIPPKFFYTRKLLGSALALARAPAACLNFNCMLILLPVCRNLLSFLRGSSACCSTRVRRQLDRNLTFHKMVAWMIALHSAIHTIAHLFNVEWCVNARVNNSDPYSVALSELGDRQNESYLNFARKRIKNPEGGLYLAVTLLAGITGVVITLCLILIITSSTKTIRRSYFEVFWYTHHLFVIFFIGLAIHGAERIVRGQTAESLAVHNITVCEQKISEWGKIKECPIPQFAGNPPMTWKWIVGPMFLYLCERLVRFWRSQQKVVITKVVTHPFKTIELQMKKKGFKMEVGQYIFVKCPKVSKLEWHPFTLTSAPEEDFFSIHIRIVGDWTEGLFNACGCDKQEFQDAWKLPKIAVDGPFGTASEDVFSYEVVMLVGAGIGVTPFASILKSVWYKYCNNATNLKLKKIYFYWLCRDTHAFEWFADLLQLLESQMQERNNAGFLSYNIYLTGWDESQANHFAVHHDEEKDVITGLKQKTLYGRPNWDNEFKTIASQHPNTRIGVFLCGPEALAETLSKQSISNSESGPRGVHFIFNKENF
The target in test [19] is NADPH oxidase 4 (Homo sapiens) (UniProt Q9NPH5). The experiment in a line: compounds shifting NOX4 Amplex Red fluorescence – cell-based, HEK293-NOX4, tetracycline-induced, NOX inhibitor project, primary screen (AID 1160). As to conditions: HEK293-NOX4, Amplex Red H2O2 fluorescence, 45 min; higher = more signal, called active from +8 up or from −8 down.
NADPH oxidase 4 (Homo sapiens), sequence (Q9NPH5 whole entry, looked up): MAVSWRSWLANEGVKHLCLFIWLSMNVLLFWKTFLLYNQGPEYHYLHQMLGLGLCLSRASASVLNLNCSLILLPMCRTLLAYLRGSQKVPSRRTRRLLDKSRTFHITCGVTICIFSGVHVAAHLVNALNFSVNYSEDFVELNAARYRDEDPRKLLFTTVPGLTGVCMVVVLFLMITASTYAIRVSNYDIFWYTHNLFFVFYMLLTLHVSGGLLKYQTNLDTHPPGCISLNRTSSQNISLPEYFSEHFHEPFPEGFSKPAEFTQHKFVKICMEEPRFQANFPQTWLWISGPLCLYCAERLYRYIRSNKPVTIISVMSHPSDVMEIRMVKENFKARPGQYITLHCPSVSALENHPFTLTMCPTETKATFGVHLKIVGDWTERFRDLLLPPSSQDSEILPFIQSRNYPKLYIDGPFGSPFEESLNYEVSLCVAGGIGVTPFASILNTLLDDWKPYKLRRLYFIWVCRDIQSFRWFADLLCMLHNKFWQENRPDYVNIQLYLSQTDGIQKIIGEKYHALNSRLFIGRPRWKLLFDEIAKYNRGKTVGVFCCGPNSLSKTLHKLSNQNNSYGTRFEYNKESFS
Test [20] deals with NADPH oxidase 5 (Homo sapiens) (UniProt Q96PH1). As to the kind of experiment: compounds shifting NOX5 Amplex Red fluorescence – cell-based, HEK293-NOX5, NOX inhibitor project, primary screen (AID 1161). The note with it: HEK293-NOX5, ionomycin, 45 min, higher = more signal.
NADPH oxidase 5 (Homo sapiens), sequence (Q96PH1 whole entry, looked up): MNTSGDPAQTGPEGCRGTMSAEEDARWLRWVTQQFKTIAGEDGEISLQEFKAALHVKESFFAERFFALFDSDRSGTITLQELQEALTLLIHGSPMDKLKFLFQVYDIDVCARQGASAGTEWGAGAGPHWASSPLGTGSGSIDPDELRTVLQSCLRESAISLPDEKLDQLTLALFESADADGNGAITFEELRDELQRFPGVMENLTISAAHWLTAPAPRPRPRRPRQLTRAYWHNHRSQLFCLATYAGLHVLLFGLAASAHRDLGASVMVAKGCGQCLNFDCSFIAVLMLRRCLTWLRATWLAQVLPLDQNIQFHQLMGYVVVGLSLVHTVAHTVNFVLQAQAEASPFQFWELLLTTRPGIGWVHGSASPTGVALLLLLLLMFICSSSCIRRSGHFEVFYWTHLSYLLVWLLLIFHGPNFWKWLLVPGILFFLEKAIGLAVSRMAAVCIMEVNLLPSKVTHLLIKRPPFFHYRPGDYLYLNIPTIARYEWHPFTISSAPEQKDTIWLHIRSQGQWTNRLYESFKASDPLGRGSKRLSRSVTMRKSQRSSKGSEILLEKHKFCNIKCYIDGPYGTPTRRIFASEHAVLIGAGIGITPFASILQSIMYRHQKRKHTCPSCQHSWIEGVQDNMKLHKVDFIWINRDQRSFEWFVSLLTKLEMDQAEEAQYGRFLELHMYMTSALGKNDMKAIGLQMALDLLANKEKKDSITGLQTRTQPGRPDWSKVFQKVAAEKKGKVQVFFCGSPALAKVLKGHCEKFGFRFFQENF

Calls of active or inactive are those of the source. Unless noted, no rule for the calls is given here.

Torsin-1A (Homo sapiens), sequence (O14656 whole entry, looked up): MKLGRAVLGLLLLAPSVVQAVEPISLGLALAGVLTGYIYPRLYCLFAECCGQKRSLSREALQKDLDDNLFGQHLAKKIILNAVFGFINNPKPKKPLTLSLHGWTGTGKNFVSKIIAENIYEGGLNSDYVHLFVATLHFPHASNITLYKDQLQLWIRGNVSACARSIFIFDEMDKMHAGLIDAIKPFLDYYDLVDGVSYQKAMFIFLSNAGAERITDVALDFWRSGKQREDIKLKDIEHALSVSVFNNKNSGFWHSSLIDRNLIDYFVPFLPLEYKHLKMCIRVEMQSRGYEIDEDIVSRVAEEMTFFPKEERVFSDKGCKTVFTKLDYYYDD

Turning to `O=C1O[C@H](c2ccccc2)[C@H](c2ccccc2)N2[C@H]1[C@@H](C(=O)Nc1nc3ccccc3s1)[C@]1(C(=O)Nc3ccc(C#CC4=CCCCC4)cc31)[C@H]2c1ccccc1OCCO`, the composite z-score in [1] was 0.266; in [6], 0.841; in [7], 0.0649; with Torsin-1A (Homo sapiens) [8], 0.552; with Torsin-1A (Homo sapiens) [9] it was 0.0083; in test [10], 1.63. This molecule also displayed a composite z-score in test [12] of 0.179. The z-score in test [2] was -4.26 (inactive); in test [3], 0.331 (inactive); in test [4], 0.619 (inactive); in [5] it was -0.0292 (inactive); in [11], -0.485 (inactive); in [13], 1.96 (inactive). Besides, the z-score in [14] is 2.21 (inactive); in test [15], 0.344 (inactive); in test [16], 1.41 (inactive); in test [17], -0.0532; in test [18], 0.76 (inactive); in test [19], 0.195 (inactive). Besides, the z-score in test [20] was found to be 0.963.

Consider `COC(=O)C[C@H]1O[C@]2(C(=O)N(Cc3ccccc3)c3ccc(I)cc32)[C@@H](C)[C@@H]1[Si](C)(C)c1ccc(OC)cc1`, for which the composite z-score was -0.213 in test [1]; 0.0595 in [6]; -0.106 in [7]; -0.181 in the test with Torsin-1A (Homo sapiens) [8]; -0.0957 with Torsin-1A (Homo sapiens) [9]; -0.657 in test [10]. Besides, the composite z-score in [12] was -0.235. Also, the z-score in test [2] is -1.09 (inactive); in test [3], -0.135 (inactive); in test [4], -0.505 (inactive); in [5], -0.522 (inactive); in test [11], -0.562 (inactive); in test [13], 1.09 (inactive). Moreover, the z-score in test [14] was 0.544 (inactive); in test [15], 0.558 (inactive); in test [16], 0.574 (inactive); in test [17], 1.01; in test [18], 1.89 (inactive); in [19], -2.05 (inactive). Also, the z-score in test [20] was found to be 0.00992.

Take `C#C[C@H](O[Si](C#Cc1ccccc1)(C(C)C)C(C)C)c1ccccc1`: the composite z-score is -0.0449 in [1]; -0.636 in test [6]; -0.242 in [7]; -0.234 in the test with Torsin-1A (Homo sapiens) [8]; -0.543 with Torsin-1A (Homo sapiens) [9]; -0.154 in test [10]. In addition, in [12], the composite z-score is 0.22. Besides, the z-score in test [2] was -1.33 (inactive); in [3], -0.368 (inactive); in test [4] it was -0.258 (inactive); in test [5] it was 6.27 (inactive); in test [11], -0.0719 (inactive); in test [13] it was 0.876 (inactive). Besides, the z-score in test [14] was 0.924 (inactive); in [15], -1.54 (inactive); in test [16] it was 0.234 (inactive); in test [17] it was -0.801; in test [18], 0.146 (inactive); in [19], -0.779 (inactive). In addition, the z-score in test [20] is -2.37.

For the molecule `COCCOC(=O)N1C(=O)[C@@]2(c3cc(C#CC4=CCCCC4)ccc31)[C@H](C(=O)NC[C@H](O)c1ccccc1)[C@H]1C(=O)O[C@H](c3ccccc3)[C@H](c3ccccc3)N1[C@@H]2c1ccc(OCCO)cc1`, the composite z-score in [1] was 0.374; in test [6], 0.855; in [7], 0.0446; with Torsin-1A (Homo sapiens) [8], 0.481; with Torsin-1A (Homo sapiens) [9], 0.0642; in test [10] it was 2.05. The composite z-score in test [12] worked out at 0.197. The z-score in test [2] is -2.96 (inactive); in [3], 0.329 (inactive); in test [4] it was 0.0776 (inactive); in [5] it was 1.2 (inactive); in test [11], -0.999 (inactive); in test [13] it was 3.71 (inactive). Besides, the z-score in test [14] is 2.15 (inactive); in [15], -0.681 (inactive); in [16], 1.05 (inactive); in test [17] it was 0.0766; in test [18], 1.54 (inactive); in test [19], 1.17 (inactive). Besides, the z-score in [20] was 1.59.

(Values after PubChem BioAssay.)
